These results are taken from PubChem BioAssay.

Test [1] is described as follows: compounds binding Alexa647 anti-His antibody – biochemical, small-molecule microarray, 635 nm fluorescence, artefact control for SMM control protein annotation, primary screen (AID 1128).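 Note: score merges feature fluorescence with signal-to-noise for each printed compound spot.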 Particulars: higher = more signal.
Test [2] relates to Human papillomavirus type 1a E7 protein (residues 1-88). Description: HPV1a E7 small-molecule binders, primary screen, biochemical, small-molecule microarray, residues 1-88, 635 nm (AID 1129). The conditions noted are these: small-molecule microarray binding, fluorescence 635 nm; higher = more signal.
Test [3] addresses Focal adhesion kinase 1 (Homo sapiens) (UniProt Q05397). Description: PTK2 protein binding on printed compound slides – biochemical, small-molecule microarray, 635/667 nm fluorescence, BSA, DTT, primary screen (AID 1130).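 Note: composite of spot emission at 667 nm and signal to noise over triplicate slides.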 The conditions noted are these: 635 nm fluorescence, higher = more signal.
The subject of test [4] is Fibrinogen (Alexa647-labelled). Kind of test: Alexa647-fibrinogen binding to printed small molecules – biochemical, small-molecule microarray, 635/667 nm fluorescence, artefact control for SMM control-protein annotation, profiling panel (AID 1131).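 Note: z-score merges 667 nm fluorescence with per-spot signal-to-noise over triplicate slides.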 Particulars: fibrinogen-A647 binding fluorescence, higher = more signal.
For test [5], the target named is Follistatin (Homo sapiens) (UniProt P19883). Description: FST protein binding to printed compounds – biochemical, small-molecule microarray, 635/667 nm fluorescence, primary screen (AID 1132). Particulars: 635 nm fluorescence, higher = more signal.
Follistatin (Homo sapiens), sequence (P19883 whole entry, looked up): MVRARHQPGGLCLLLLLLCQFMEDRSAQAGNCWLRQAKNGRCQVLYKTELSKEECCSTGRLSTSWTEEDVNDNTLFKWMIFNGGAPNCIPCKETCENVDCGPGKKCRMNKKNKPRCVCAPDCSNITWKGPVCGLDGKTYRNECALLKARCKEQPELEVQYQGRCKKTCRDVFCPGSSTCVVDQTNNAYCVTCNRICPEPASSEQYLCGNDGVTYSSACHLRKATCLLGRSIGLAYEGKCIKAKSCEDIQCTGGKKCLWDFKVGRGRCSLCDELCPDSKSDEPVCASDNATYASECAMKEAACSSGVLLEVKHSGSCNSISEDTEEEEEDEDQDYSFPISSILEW
The target of test [6] is Fibroblast growth factor 2 (Homo sapiens) (UniProt P09038). Description: basic fibroblast growth factor binding to printed compounds – biochemical, small-molecule microarray, 635/667 nm fluorescence, primary screen (AID 1133). Particulars: FGF2, fluorescence 635/667, higher = more signal.
Fibroblast growth factor 2 (Homo sapiens), sequence (P09038 whole entry, looked up): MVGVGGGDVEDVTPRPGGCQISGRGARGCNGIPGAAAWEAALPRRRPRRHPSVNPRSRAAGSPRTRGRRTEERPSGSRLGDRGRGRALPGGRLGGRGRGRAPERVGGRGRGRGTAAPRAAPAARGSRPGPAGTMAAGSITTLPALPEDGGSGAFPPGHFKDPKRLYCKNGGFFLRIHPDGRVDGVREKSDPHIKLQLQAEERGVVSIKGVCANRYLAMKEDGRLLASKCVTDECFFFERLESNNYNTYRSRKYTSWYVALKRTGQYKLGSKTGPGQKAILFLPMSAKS
The nature of test [7]: JC-1 mitochondrial potential readout, lung cancer cells – cell-based, A549, JC-1 fluorescence, basal, 24 h, 100 nL, profiling panel (AID 1138).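 Note: A549 lung adenocarcinoma cells under basal conditions with no added stimulus; test concentration not given here.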 The conditions noted are these: higher = more signal.
Another test concerns Lefty1. Kind of test: Lefty1 protein binding to printed compounds – biochemical, small-molecule microarray, 635/667 nm fluorescence, primary screen (AID 1139). Particulars: fluorescence 635/667, higher = more signal.
For test [8], the system named is wheat germ agglutinin (Triticum aestivum), Alexa647-labelled. Description: Alexa647-WGA lectin binding to printed small molecules – biochemical, small-molecule microarray, 635/667 nm fluorescence, artefact control for SMM control-protein annotation, profiling panel (AID 1140).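 Note: score merges 667 nm feature emission with signal to noise over triplicate slides.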 The conditions noted are these: WGA-A647 binding, 635 nm fluorescence, higher = more signal.

Test [9] has as its target Luciferin 4-monooxygenase (Photinus pyralis) (UniProt P08659). Kind of test: inhibition of purified Photinus pyralis luciferase – biochemical, luminescence, purified enzyme, 2006 set, primary screen (AID 1141).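 Note: cell-free assay with purified firefly luciferase at 100 ng per well in PBS; test concentration not given here.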 The conditions noted are these: purified firefly luciferase, SteadyGlo luminescence, 30 min; higher = more signal, called active from +8 up or from −8 down.
Test [10] concerns Wnt5a (protein binding on small-molecule microarray). Kind of test: small molecules binding Wnt5a protein – biophysical, small-molecule microarray, 635/667 nm fluorescence, primary screen (AID 1142).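 Note: fluorescence read at 667 nm with signal to noise per printed feature.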 The conditions noted are these: 635 nm fluorescence, higher = more signal.
Test [11] in a line: ATP-based viability of Huh7 replicon cells – cell-based, CellTiter-Glo luminescence, basal, 48 h, cytotoxicity control for HCV replication inhibitor project, primary screen (AID 1143).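 Note: Huh7 hepatoma cells carrying a hepatitis C replication reporter with no stimulus; test concentration not given here.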 The conditions noted are these: higher = more signal, called active from +8 up or from −8 down. In general terms: In antiviral work, replicon cells carry a viral genome segment that copies itself.

Test [12] can be described thus: Pseudomonas biofilm growth suppression – PAO1 strain, BacTiter-Glo luminescence, LB-PBS, primary screen (AID 1144). Particulars: P. aeruginosa PAO1 biofilm, 12 h, higher = more signal.
Test [13] can be described thus: basal CRE-LacZ reporter activity in PC12 – cell-based, unstimulated, primary screen (AID 1145). Particulars: no forskolin, luminescence, 4.5 h, higher = more signal, called active from +8 up or from −8 down.
The nature of test [14]: forskolin-driven CRE-LacZ activity in PC12 – cell-based, CRE-LacZ reporter, forskolin-stimulated, primary screen (AID 1146).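 Note: PC12 cells with 6xCRE LacZ reporter stimulated by forskolin 10 µM; beta-galactosidase reporter signal reflecting CREB driven transcription.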 The conditions noted are these: luminescence, 4.5 h, higher = more signal, called active from +8 up or from −8 down.
Test [15] concerns the target Streptavidin (Streptomyces avidinii) (UniProt P22629). Kind of test: compounds binding control protein streptavidin – biophysical, small-molecule microarray, 635/667 nm fluorescence, artefact control for SMM compound annotation, primary screen (AID 1147).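 Note: signal reflects streptavidin binding to arrayed compounds as a control protein.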 The conditions noted are these: higher = more signal.
Test [16] in a line: probe aInhba binding on compound microarray – biochemical, small-molecule microarray, 635/667 nm fluorescence, primary screen (AID 1148).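 Note: score merges 667nm spot fluorescence with signal-to-noise for antibody binding to printed compounds.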 The conditions noted are these: higher = more signal.
Test [17] addresses Torsin-1A (Homo sapiens) (UniProt O14656). Kind of test: TOR1A wild-type binding on microarray – cell lysate, small-molecule microarray, lysate, 635/667 nm, primary screen (AID 1149). The conditions noted are these: COS7 hTOR1A-WT lysate, 635 nm fluorescence, higher = more signal.
Test [18] has the same target. Description: torsin A mutant lysate binding on microarrays – cell lysate, small-molecule microarray, COS7 lysate, 635/667 nm fluorescence, primary screen (AID 1150).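 Note: score pools 667 nm emission and signal to noise measuring lysate protein binding.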 The conditions noted are these: COS7 hTOR1A mutant lysate, 635 nm fluorescence, higher = more signal.
The test system of test [19] is Sonic hedgehog protein (Shh). Kind of test: Sonic hedgehog microarray binding compounds – biochemical, small-molecule microarray, 635/667 nm fluorescence, primary screen (AID 1151).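 Note: Shh protein binding to compounds spotted on small-molecule microarray slides; score combines spot fluorescence intensity with signal-to-noise across triplicate slides.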 The conditions noted are these: 635 nm fluorescence, higher = more signal.

The source made the active and inactive calls. Unless noted, the rule behind the calls is not given here.

Luciferin 4-monooxygenase (Photinus pyralis), sequence (P08659 whole entry, looked up): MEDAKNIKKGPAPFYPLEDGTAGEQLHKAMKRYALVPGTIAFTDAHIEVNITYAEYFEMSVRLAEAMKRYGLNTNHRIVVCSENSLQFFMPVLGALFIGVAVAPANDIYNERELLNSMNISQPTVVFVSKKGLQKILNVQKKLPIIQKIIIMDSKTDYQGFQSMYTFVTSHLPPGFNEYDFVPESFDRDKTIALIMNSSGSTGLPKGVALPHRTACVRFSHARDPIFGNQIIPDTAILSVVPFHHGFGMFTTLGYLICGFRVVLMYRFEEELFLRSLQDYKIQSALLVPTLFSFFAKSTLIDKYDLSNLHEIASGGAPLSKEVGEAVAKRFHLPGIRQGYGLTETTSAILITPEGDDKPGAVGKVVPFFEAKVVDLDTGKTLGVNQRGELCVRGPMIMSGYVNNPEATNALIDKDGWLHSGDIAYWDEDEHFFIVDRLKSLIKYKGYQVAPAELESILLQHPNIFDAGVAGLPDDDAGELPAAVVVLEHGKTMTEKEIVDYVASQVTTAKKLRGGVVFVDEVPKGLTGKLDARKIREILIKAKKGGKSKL
Streptavidin (Streptomyces avidinii), sequence (P22629 whole entry, looked up): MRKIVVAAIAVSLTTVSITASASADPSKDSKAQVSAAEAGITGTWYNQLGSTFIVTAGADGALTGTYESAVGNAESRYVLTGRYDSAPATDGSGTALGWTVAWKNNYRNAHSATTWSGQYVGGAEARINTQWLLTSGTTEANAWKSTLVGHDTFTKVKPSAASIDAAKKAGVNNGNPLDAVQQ
Torsin-1A (Homo sapiens), sequence (O14656 whole entry, looked up): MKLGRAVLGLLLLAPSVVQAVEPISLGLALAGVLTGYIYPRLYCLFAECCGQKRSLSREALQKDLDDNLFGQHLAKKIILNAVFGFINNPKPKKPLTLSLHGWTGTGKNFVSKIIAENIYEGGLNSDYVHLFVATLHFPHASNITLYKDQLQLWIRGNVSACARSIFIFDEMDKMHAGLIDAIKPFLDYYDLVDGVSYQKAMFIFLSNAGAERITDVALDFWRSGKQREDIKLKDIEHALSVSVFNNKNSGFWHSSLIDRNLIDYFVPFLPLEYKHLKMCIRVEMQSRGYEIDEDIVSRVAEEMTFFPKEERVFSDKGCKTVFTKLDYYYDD
Focal adhesion kinase 1 (Homo sapiens), sequence (Q05397 whole entry, looked up): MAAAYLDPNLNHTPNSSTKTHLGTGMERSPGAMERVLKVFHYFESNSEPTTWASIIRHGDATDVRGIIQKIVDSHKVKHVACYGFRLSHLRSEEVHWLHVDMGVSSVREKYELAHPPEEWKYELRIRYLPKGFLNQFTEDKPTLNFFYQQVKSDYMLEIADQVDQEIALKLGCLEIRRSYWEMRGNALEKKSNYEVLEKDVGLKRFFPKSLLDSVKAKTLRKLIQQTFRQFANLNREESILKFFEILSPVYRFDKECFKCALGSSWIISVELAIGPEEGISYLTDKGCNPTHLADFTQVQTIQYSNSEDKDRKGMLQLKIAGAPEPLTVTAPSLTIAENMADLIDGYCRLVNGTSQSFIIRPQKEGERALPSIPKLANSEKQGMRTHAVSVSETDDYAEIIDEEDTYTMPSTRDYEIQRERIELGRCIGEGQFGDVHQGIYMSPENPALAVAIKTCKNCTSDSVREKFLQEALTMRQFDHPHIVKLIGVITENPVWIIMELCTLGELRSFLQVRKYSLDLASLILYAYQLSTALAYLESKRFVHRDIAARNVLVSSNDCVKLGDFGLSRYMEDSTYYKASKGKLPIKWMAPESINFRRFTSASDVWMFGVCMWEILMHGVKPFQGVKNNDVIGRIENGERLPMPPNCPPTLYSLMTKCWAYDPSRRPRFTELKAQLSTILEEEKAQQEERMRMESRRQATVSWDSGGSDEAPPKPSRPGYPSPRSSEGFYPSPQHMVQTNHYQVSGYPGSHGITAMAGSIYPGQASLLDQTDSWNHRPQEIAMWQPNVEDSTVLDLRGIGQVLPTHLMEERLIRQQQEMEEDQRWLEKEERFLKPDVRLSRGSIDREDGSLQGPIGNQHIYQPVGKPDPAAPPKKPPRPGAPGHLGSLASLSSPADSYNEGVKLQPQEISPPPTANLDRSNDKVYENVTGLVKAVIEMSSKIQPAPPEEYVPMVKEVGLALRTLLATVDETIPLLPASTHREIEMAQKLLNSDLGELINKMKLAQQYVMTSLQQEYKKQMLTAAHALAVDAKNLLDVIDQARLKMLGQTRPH

Turning to `CN1C(=O)C2CC=C(C3=CCO[C@@H]3[C@H]3CCCN3S(=O)(=O)c3ccccc3[N+](=O)[O-])CC2C1=O` (stereo not given in full), the composite z-score was -0.354 in [1]; -0.342 in test [2]; -0.244 in test [3]; 0.533 in test [4]; 0.0289 in test [5]; 0.159 in test [6]. The composite z-score is -0.106 in the test with Lefty1; -0.0718 in test [8]; 0.0169 in test [10]; -0.102 in test [15]; 0.0516 in [16]; -0.23 with Torsin-1A (Homo sapiens) [17]. The composite z-score with Torsin-1A (Homo sapiens) [18] was -0.282; in [19], -0.151. In addition, the z-score in test [7] is 0.0911; in [9], 0.294 (inactive); in test [11], 0.459 (inactive); in [12] it was 0.0769 (inactive); in test [13], -0.505 (inactive); in test [14], 1.14 (inactive).

As for `COC(=O)Cn1c(C(=O)N(C)C)cc2c1C[C@H]1CN(C(=O)c3ccccc3)[C@@](Cc3ccccc3)(C(=O)OC)[C@@H]21`, the composite z-score in test [1] was 0.733; in test [2], 0.278; in test [3], 0.499; in test [4], -0.254; in test [5], -0.253; in test [6], 0.179. Also, the composite z-score was -0.0528 with Lefty1; 0.533 in test [8]; 0.135 in test [10]; 0.822 in test [15]; 0.105 in test [16]; 0.263 in the test with Torsin-1A (Homo sapiens) [17]. For the same compound, the composite z-score with Torsin-1A (Homo sapiens) [18] is 0.541; in [19], -0.535. The z-score in test [7] was 0.553; in test [9], 3.15 (inactive); in test [11] it was -0.273 (inactive); in test [12], -0.334 (inactive); in test [13], -0.189 (inactive); in test [14] it was -0.637 (inactive).

On to `C=C(C(=O)CC[C@H](OC(=O)c1ccccc1-c1ccccc1C(=O)O)c1ccc(OCCO)cc1)C(C)C`, for which the composite z-score in test [1] was 0.547; in test [2], 1.16; in test [3] it was 0.124; in test [4], 0.981; in test [5], 0.901; in [6], 0.726. Further, the composite z-score was 0.64 with Lefty1; 0.189 in test [8]; 0.686 in test [10]; -0.0151 in [15]; 0.0497 in [16]; 1.87 with Torsin-1A (Homo sapiens) [17]. Moreover, the results for the composite z-score (with Torsin-1A (Homo sapiens) [18]; in [19]) were 1.5 and 0.7, respectively. Further, the z-score was -0.45 in [7]; -1.35 (inactive) in test [9]; -0.723 (inactive) in test [11]; -1.22 (inactive) in test [12]; 0.611 (inactive) in test [13]; 1.09 (inactive) in [14].

For the compound `COCCCNC(=O)[C@@]1(c2ccc([N+](=O)[O-])cc2)CC(=O)N(C2CCCCC2)[C@@H]1c1ccc(CO)cc1I`, the composite z-score in test [1] was 3.3; in test [2], 1.2; in test [3], 0.964; in test [4], 0.014; in test [5] it was 1.45; in [6], 1.44. The composite z-score in the test with Lefty1 is 0.418; in test [8], 0.524; in [10], 0.0398; in test [15], -0.16; in test [16], 0.0575; with Torsin-1A (Homo sapiens) [17] it was 0.95. For the same compound, the results for the composite z-score (with Torsin-1A (Homo sapiens) [18]; in test [19]) were 1.39 and 1.81, respectively. Further, the z-score was 2.77 in test [7]; -0.883 (inactive) in test [9]; -3.87 (inactive) in [11]; 0.239 (inactive) in test [12]; 0.414 (inactive) in test [13]; -0.543 (inactive) in test [14].

Consider `C=CCNC(=O)[C@H]1[C@@H]2C(=O)O[C@@H](c3ccccc3)[C@@H](c3ccccc3)N2[C@@H](c2ccc(OCCO)cc2)[C@]12C(=O)Nc1ccc(C#Cc3ccc(OC)cc3)cc12`, for which the composite z-score in [1] came out at 1.38; in test [2] it was 1.23; in [3], 0.905; in test [4], 0.965; in [5], 1.37; in test [6], 0.977. Besides, the composite z-score in the test with Lefty1 worked out at 0.811; in [8], 1.14; in [10], 0.4; in test [15], 0.918; in test [16], 0.165; with Torsin-1A (Homo sapiens) [17], 0.44. Besides, the composite z-score with Torsin-1A (Homo sapiens) [18] amounted to 0.471; in [19], 0.974. Also, the z-score in test [7] was -1.7; in [9], 0.152 (inactive); in [11], -3.41 (inactive); in [12], -0.832 (inactive); in test [13], 0.478 (inactive); in test [14], 0.237 (inactive).
